Reference: PubChem BioAssay AID1619 (SRMLSC, 2009)
The campaign covered roughly 220,000 compounds. About 830 (0.38%) were called active.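 How the source made its calls: active means compound inhibiting the enzyme by more than half at any dose during confirmatory dose-response retesting; inconclusive means strong single-dose inhibitors picked by rank but not retested; inactive means the rest.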 A selection follows. Potency and affinity values are given separately.

These molecules were tested against Leucine aminopeptidase (Plasmodium falciparum (isolate 3D7)) (UniProt Q8IL11) (assay: P. falciparum M17LAP inhibitors, primary screen, biochemical, fluorogenic H-Leu-NHMec substrate, 1536-well (AID 1619;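 further: plate controls were full reaction with DMSO carrier for no effect and no enzyme background for full effect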)). Conditions: recombinant M17LAP, H-Leu-NHMec fluorogenic kinetic assay; at 30 µM; hits give high values.
Sequence of Leucine aminopeptidase (Plasmodium falciparum (isolate 3D7)) (Q8IL11 whole entry, looked up): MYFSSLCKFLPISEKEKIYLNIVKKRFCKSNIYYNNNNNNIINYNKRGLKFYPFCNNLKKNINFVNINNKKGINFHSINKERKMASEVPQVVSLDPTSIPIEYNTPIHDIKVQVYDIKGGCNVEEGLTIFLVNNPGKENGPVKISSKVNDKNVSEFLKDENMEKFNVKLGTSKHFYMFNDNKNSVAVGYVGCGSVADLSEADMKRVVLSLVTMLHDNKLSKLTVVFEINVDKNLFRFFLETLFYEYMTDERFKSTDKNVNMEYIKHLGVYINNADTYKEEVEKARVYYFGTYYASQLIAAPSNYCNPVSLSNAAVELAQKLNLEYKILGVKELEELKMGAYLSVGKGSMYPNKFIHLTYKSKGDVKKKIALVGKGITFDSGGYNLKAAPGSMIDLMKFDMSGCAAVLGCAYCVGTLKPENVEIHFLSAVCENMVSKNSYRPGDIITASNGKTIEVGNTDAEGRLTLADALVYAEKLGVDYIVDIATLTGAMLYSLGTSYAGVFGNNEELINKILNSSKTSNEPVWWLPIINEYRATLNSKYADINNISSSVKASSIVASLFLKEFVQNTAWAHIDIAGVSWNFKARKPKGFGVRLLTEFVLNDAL

inhibition, inactive:
COc1ccc2nc(N3CCCCC3)c(/C=C3\SC(=S)NC3=O)cc2c1 15.3%
O=C1NC(=S)S/C1=C\c1cc2ccccc2nc1N1CCCCC1 8.4%
O=C(CSCc1ccccc1Br)N/N=C/c1ccc(OCC(=O)N2CCCCC2)cc1 9.49%
O=C1NC2(CCCCC2)C(=O)N1/N=C/c1ccccc1Br -1.17%
CCCc1nc2ccccc2c(=O)n1/N=C/c1ccccc1O -13.5%
CCCc1nc2ccccc2c(=O)n1/N=C/c1ccc(O)cc1 -6.52%
Cc1ccc(-c2ccc(NC(=O)C3C4C=CC(C4)C3C(=O)O)cc2)o1 (stereo unspecified) 51.5%
Cc1ccc(-c2cccc(NC(=O)C3C(C(=O)O)[C@@H]4C=C[C@H]3C4)c2)o1 (stereo partly specified) 22.7%
CCOC(=O)C/C(C)=N/NC(=O)C1CC1(c1ccccc1)c1ccccc1 (stereo unspecified) -7.82%
Cc1cc(NC(=O)c2ccc(NC(=O)C3CC3)cc2)no1 -1.13%
COc1ccc(Br)cc1CN(C)C(C)C(=O)Nc1cccc(C(C)=O)c1 (stereo unspecified) -4.69%
CC1CCc2nn(CC(=O)Nc3ccc(F)cc3F)cc2C1 (stereo unspecified) 6.54%
Cc1ccc(NC(=O)Cn2cc3c(n2)CCC(C)C3)cc1 (stereo unspecified) -7.43%
CC1CCN(S(=O)(=O)c2ccc3ncn(CC(=O)N(C)Cc4ccccc4)c(=O)c3c2)CC1 3.66%
COc1ccc(N2C(=O)CCC(C(=O)N3CCCCCC3)C2c2ccc(OC)c(OC)c2)cc1 (stereo unspecified) -1.54%
CCCCC(CC)C(=O)NCC(C)NC(=O)C(CC)CCCC (stereo unspecified) 2.99%
CCOc1ccc(C(=O)NCC(=O)OCC(=O)Nc2ccccc2OCC)cc1 0.01%
CC(OC(=O)Cc1coc2ccc3ccccc3c12)C(=O)Nc1ncc(Cl)cc1Cl (stereo unspecified) 5.82%
Cn1c(=O)[nH]c(=O)c2c1nc(NC1CCCCC1)n2CC(=O)NC1CCCCC1 10.2%
COc1cccc(NC(=O)CC2COc3ccccc3O2)c1 (stereo unspecified) 7.49%
COc1ccc(NC(=O)CCC2COc3ccccc3O2)c(OC)c1 (stereo unspecified) 11.9%
COc1ccc(C)cc1NC(=O)CC1COc2ccccc2O1 (stereo unspecified) 4.49%
COc1cc(OC)c(OC)cc1NC(=O)CC1COc2ccccc2O1 (stereo unspecified) -17.5%
FC(F)(F)c1ccccc1NC(=S)N1CCN(c2ccccn2)CC1 1.6%
Oc1cc(Cc2ccccc2)cnc1CN1CCOCC1 -3.17%
CCCCCOP(=O)(c1ccccc1)c1ccccc1 -7.38%
